Source: PubChem (several laboratories)
HSF1 activator – increases HSF-1 driven luciferase reporter signal. NIH3T3-HGL HSF-1 luciferase reporter, MG132, 8 h; 100% = twice DMSO control signal. activation, % at 9 µM. 300,000 tested, 1.7% active. AID 504408;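 active means mean replicate activation of at least 50% with a set share of replicates each reaching 50%; inconclusive means only one of those two conditions met; inactive means mean below 50% and too few replicates reaching it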;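 further: 0% = median of the neutral control wells and 100% = twice that signal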
esBAF inh – SWI/SNF esBAF complex inhibition; mouse ES cells, Bmi1-luciferase knock-in reporter, 24 h; 100% = twice the neutral-well signal; reporter increase, % at 12.5 µM; 350,000 tested, 2% active; in the data active means activation above about 40%; inconclusive means no clear call, values can overlap the other calls;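 further: 0% = median of the plate's neutral control wells and 100% = double that signal; a rise in the Bmi1 reporter signal indicates esBAF inhibition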
Wnt act – activators of Wnt/beta-catenin signaling | Wnt/beta-catenin reporter cell assay, activator, plate reader | activation, % at 9.35 µM | 300,000 tested, 1.2% active | AID 743398; in the data active means activation above about 30%, passing the limit was not always enough; inconclusive means no clear call, values can overlap the other calls;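 further: 0% = neutral control wells and 100% = positive control wells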
MITF TRPM1 HTS – activators of MITF-driven TRPM1 promoter activity in SK-MEL-5 cells; SK-MEL-5 TRPM1-promoter luciferase, 24 h; % of positive control, neutral wells = 0; activation, % at 12.5 µM; 300,000 tested, 0.75% active; AID 588334;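 active means mean activation of at least 80% with every replicate also reaching 80%; inconclusive means mean reaches 80% but some replicate falls short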;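 further: 0% = neutral control wells and 100% = parthenolide positive control wells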
SMARCA2 act – SMARCA2 function activation, primary screen | MG213 cells, MMTV-luciferase reporter, dexamethasone, overnight | activation, % at 9.1 µM | 370,000 tested, 1% active; in the data active means activation above about 7.8%;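 further: 0% = vehicle wells and 100% = reference activator wells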
HSF1 inh – HSF1 inhibition. NIH3T3-HGL HSE-luciferase, MG132-induced, luminescence 8 h; hits give low values. activity change, negative = inhibition, % at 7.5 µM (by protocol). 300,000 tested, 0.77% active;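 active means more than half of replicate wells show activity change below -50%, luminescence cut by over half; inconclusive means some wells, but at most half, below -50%; inactive means no replicate well below -50%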;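 further: luciferase reports HSF-1 transcriptional activity via heat shock element; 0% = median of DMSO wells and -100% = zero luminescence signal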
* hit, by the source's call; ? = inconclusive; . = no result given. Only some compounds are listed: those with a hit (about 4.3% of all), similar ones and a draw of the others.

SMILES	HSF1 activator	esBAF inh	Wnt act	MITF TRPM1 HTS	SMARCA2 act	HSF1 inh
COc1ccc(N=Cc2ccc[nH]2)cc1	-65.6	36.4	.	-7.4	-1.3	-62.5*
CCCC(C)NC(=O)C1c2ccccc2Oc2ccccc21 (stereo not given)	-66.8	-4.0	1.0	.	0.1	-61.3*
CCCn1c(=O)c(C(=O)Nc2cccc(C)n2)c(O)c2ccccc21	-11.9	50.3*	1.9	1.5	4.3	3.9
COc1cc(OC)c(C(=O)O/N=C(\N)c2ccccn2)cc1OC	9.3	11.1	2.4	26.0	0.5	3.4
C(=C\c1cc(/C=C/c2ccccc2)ncn1)/c1ccccc1	6.5	54.8*	37.1*	19.3	3.6	17.6
Cc1cc(C)n2nc(-c3cccc(Br)c3)cc2n1	28.6	?	-3.9	12.2	4.4	11.4
Cc1ccccc1CNC(=O)Nc1ccc(Cl)cc1	?	60.9*	10.2	63.1	6.6	27.2
Cc1ccc2c(c1)C(c1ccncc1)=NNC(c1ccccc1)=N2	.	25.1	2.6	20.1	2.0	.
Cn1cccc1C(=O)N/N=C/c1c(Cl)cccc1Cl	30.7	24.1	28.0	92.1*	1.1	27.4
CCc1ccc(C(=O)NC(CCSC)C(=O)OC)cc1 (stereo not given)	-84.5	4.7	0.8	-2.9	-1.0	-80.5*
Cc1ccc(C(=O)Nc2cccc(-c3ccc(N4CCOCC4)nn3)c2)cc1[N+](=O)[O-]	20.6	41.4*	32.8*	102.8*	5.9	4.8
NC(=O)C1CCN(c2nc(-c3ccccc3C(F)(F)F)cs2)CC1	.	68.0*	14.0	75.4	2.9	.
CCOc1ccc(-n2c(N)c(C(=O)NCc3cccnc3)sc2=S)cc1	12.7	5.0	-3.1	.	-0.4	11.3
CN(C)C=NC(=O)c1cc(C(=O)c2ccc(C(C)(C)C)cc2)c[nH]1	50.4*	.	14.6	86.1*	4.2	14.1
O=C(N/N=C/c1cccc([N+](=O)[O-])c1)C1CC1c1ccccc1 (stereo not given)	-0.1	3.0	2.7	6.0	9.1*	7.7
O=C(CCC1CCCN(C(=O)c2cc3ccccc3o2)C1)NCc1ccc(F)c(F)c1 (stereo not given)	52.0*	56.3*	-1.3	.	1.1	43.8
O=C(Nc1cccc(Cl)c1)Nc1ccc2c(c1)OCO2	29.6	58.0*	31.6*	42.8	4.8	24.6
COc1ccc(C(=O)NCc2ccncc2)cc1S(=O)(=O)N1CCOCC1	.	1.5	-1.0	-3.1	-3.3	.
Cc1csc(NC(=O)c2cc3c(s2)-c2ccccc2OC3)n1	-3.2	85.7*	?	7.1	-2.0	-19.9
Cc1sc(NC(=O)C2CCCCC2C(=O)O)c(C(N)=O)c1-c1ccccc1 (stereo not given)	-2.5	?	.	51.2	1.4	4.6
C[C@@H]1CN([C@@H](C)CO)C(=O)c2cc(NS(C)(=O)=O)ccc2O[C@H]1CN(C)S(=O)(=O)c1ccc(Cl)cc1	.	0.5	.	.	.	.
O=C(NC1CCCCC1)C(=O)c1c[nH]c2ccccc12	11.3	45.1*	?	66.0	2.3	25.9
Cn1nc([N+](=O)[O-])c(C(C#N)c2ccccn2)c(Cl)c1=O (stereo not given)	34.9	12.8	-10.8	-34.4	-2.3	25.5
Cc1onc(-c2ccccc2)c1C(=O)N/N=C/C(Br)=C/c1ccccc1	.	.	.	-3.4	-3.6	.
O=c1c(OCc2ccccc2)cccn1Cc1ccccc1	.	.	28.1	.	1.4	.
SMILES	HSF1 activator	esBAF inh	Wnt act	MITF TRPM1 HTS	SMARCA2 act	HSF1 inh
COC(=O)c1ccc(NC(=O)C(=O)NCC2CCCO2)cc1 (stereo not given)	14.2	45.2*	13.9	14.3	2.3	6.3
CSc1ccc(CNc2ccc(Cl)cc2)cc1	-8.3	37.7	-1.0	101.0*	1.6	2.4
CCOC(=O)Cc1csc(NC(=O)c2cccs2)n1	28.1	63.5*	.	65.6	0.8	20.1
O=C(C[C@@H]1CC[C@@H](NS(=O)(=O)c2ccc(F)cc2)[C@H](CO)O1)NC1CCC1	.	-4.4	.	.	.	.
C[C@@H]1CN([C@@H](C)CO)C(=O)c2cc(Br)cnc2O[C@@H]1CN(C)C(=O)c1ccccc1	.	-0.7	.	.	.	.
COc1ccc(O)c(-c2cc(-c3ccc(F)cc3)n[nH]2)c1	15.7	71.9*	?	41.6	4.1	11.8
COc1cccc(S(=O)(=O)N[C@@H]2CC[C@H](CC(=O)NC3Cc4ccccc4C3)O[C@@H]2CO)c1	.	4.7	.	.	.	.
Oc1ccc(-c2nnc(-c3ccc(O)cc3)nn2)cc1	33.2	12.6	76.9*	.	5.4	22.8
CCCCc1nc2cc(C(=O)N3CCCC3)ccc2o1	40.0	34.5	10.0	10.9	0.6	8.8
O=C(c1ccc2c(=O)n3c(nc2c1)CCCCC3)N1CCN(C(c2ccccc2)c2ccccc2)CC1	61.6*	-6.7	.	-8.9	-3.3	23.0
CCOC(=O)c1sc(NC(=O)c2cccs2)nc1C	.	20.1	21.5	29.5	3.1	.
COc1cccc(S(=O)(=O)N2C[C@@H](O)COC[C@H]3O[C@@H](CC(=O)NCCCN4CCOCC4)CC[C@@H]32)c1	.	0.4	.	.	.	.
CCOC(=O)CC(NS(=O)(=O)c1ccc2[nH]cc(C(=O)O)c(=O)c2c1)c1ccc(OCC)c(OC)c1 (stereo not given)	88.1*	-4.9	-1.4	5.2	-1.4	44.8
Cc1ccc(C(=O)NNC(=O)c2ccc(C)cc2)cc1	-5.3	.	1.3	17.3	3.0	-0.6
CC1CCCCN1C(=O)COC(=O)c1cc(Cl)c2c(c1)OCO2 (stereo not given)	.	55.2*	17.1	?	2.1	.
Clc1ccc(-c2n[nH]c3c2Cc2ccccc2-3)cc1Cl	17.0	.	.	.	.	14.5
O=[N+]([O-])c1ccccc1N/N=C\c1ccccc1Cl	35.6	62.3*	.	40.9	2.9	27.7
COc1ccc2oc(C(=O)N3CCCc4ccccc43)c(C)c2c1	22.3	74.8*	0.4	68.0	1.5	20.7
COc1ccc(-c2nc3c(C)cc(Br)cn3c2Cc2cccc(F)c2)cc1OC	.	-2.4	-0.6	.	-0.3	.
O=C(c1ccc(Br)cc1)c1cn[nH]c1-c1ccccc1O	3.2	10.3	3.1	10.7	0.9	9.7
Cc1ccc(C(=O)c2cc3ccccc3o2)cc1[N+](=O)[O-]	64.4*	67.4*	14.5	52.3	0.4	33.8
Cc1ccc(SC[C@H](CC(C)C)N2CCN(C)CCC2=O)cc1	-3.9	57.9*	7.0	53.0	6.9	1.3
Cc1ccc(OCCn2ncc3ccccc3c2=O)c(C)c1	10.4	8.2	0.5	12.3	-0.7	-5.3
